Measured values published in the supplement of paper PMC6555819.

Columns and labels:
Assay in all cases: PBM binding z-score (relative to random genomic background probes); higher = stronger binding; sequences stand for … in GC…GCGATTGACAGCGTAGAATGAAGG
[1] = system: FXR:RXRa (NR concentration 270 nM, RXRa partner concentration 90 nM)
How it was run: (§1)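 Ligand-free nuclear receptor dimers were applied to custom Agilent 4×180K protein-binding microarrays whose double-stranded probes carried direct-repeat seeds, single-nucleotide variants, half-site ablations and random human genomic background sequences in 34-nt variable regions. Incubation lasted 1 h. Binding z-scores were computed against the random background probes from regression-normalized fluorescence.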

[2] = system: LXRa:RXRa (NR concentration 270 nM, RXRa partner concentration 90 nM)
How it was run: as §1

[3] = system: LXRa homodimer (NR concentration 270 nM)
How it was run: as §1

[4] = system: LXRb:RXRa (NR concentration 270 nM, RXRa partner concentration 90 nM)
How it was run: as §1

[5] = system: LXRb homodimer (NR concentration 270 nM)
How it was run: as §1

[6] = system: PPARa:RXRa (NR concentration 270 nM, RXRa partner concentration 90 nM)
How it was run: as §1

[7] = system: PPARg:RXRa (NR concentration 180 nM, RXRa partner concentration 90 nM)
How it was run: as §1

[8] = system: PPARg:RXRa 270nM:90nM, anti-RXR (NR concentration 270 nM, RXRa partner concentration 90 nM)
How it was run: as §1

[9] = system: PPARg:RXRa 30nM:10nM, anti-RXR (NR concentration 30 nM, RXRa partner concentration 10 nM)
How it was run: as §1

[10] = system: PPARg:RXRa 90nM:30nM, anti-RXR (NR concentration 90 nM, RXRa partner concentration 30 nM)
How it was run: as §1

Sequence | PBM binding z-score [1] | PBM binding z-score [2] | PBM binding z-score [3] | PBM binding z-score [4] | PBM binding z-score [5] | PBM binding z-score [6] | PBM binding z-score [7] | PBM binding z-score [8] | PBM binding z-score [9] | PBM binding z-score [10]
GCTTGTAGATGAAGGTTAAGAAAGACTAAGCTAA | -0.515 | 0.357 | -0.563 | -0.0135 | -0.789 | 0.816 | 0.15 | 0.943 | -0.144 | 0.254
CCTCGGAGGACAGAAGGTCAGAGGTGTCCGCTTT | 1.1 | 1.45 | 0.406 | 0.796 | -0.636 | 2.06 | 0.463 | 1.58 | -0.408 | 0.771
CCTACTGGGCCATTCAGAGGTCATTGAACATATG | 2.73 | 4.42 | 6.32 | 4.04 | 0.612 | 4.06 | 2.51 | 3.47 | 1.18 | 2.51
ACTAGTTGGTCAGCTGAGGTCGCACACAATTCGG | 1.01 | 0.732 | 0.139 | 1.1 | 0.147 | 1.49 | 0.497 | 0.445 | -0.204 | 0.316
CTAGACAGGTGAAAGGTAACTCAGTCTGGTACGC | 0.53 | 0.864 | -0.332 | 0.732 | -0.56 | 3.4 | 6.11 | 6.66 | 5.12 | 6.47
TAGCCTAGGTCAGATCGGGCCAGTAAACGCTATA | 2.02 | 1.16 | -0.524 | 0.637 | -0.2 | 1.5 | 0.341 | 0.516 | -0.817 | -0.377
CGAACTAGGTCAAGGAGAGTGAATCTCCGCACGC | 2.98 | 1.99 | -0.412 | 1.17 | -0.521 | 4.25 | 7.01 | 6.29 | 3.34 | 5.99
CGTCAAAGTTCAACTAAGGTAACATAAAGCACGC | 7 | 6.17 | 4.4 | 4.25 | 1.93 | 5.1 | 5.41 | 5.57 | 2.61 | 4.55
CCTTACGGGTCACGAGCTTATAGCACGACGAGCG | 6.56 | 4.18 | -0.258 | 3.49 | -0.00639 | 5.9 | 6.33 | 6.04 | 2.64 | 4.89
TCGAGTAGGTTAGTCGGGGCAATCAGCCAACATA | 0.297 | -0.165 | -0.263 | 0.224 | -1.01 | 0.796 | 0.0628 | 0.946 | 1.01 | 0.797
TAGCCTAGGGCATTGGGCCAGTATAGTACGCATC | -0.339 | -0.336 | -0.318 | -0.673 | -0.892 | -0.0901 | 0.887 | 0.225 | -0.369 | -0.368
ATACCAAGGTGATCGTGAGGTTGTTGATACTAAC | 0.619 | 0.547 | 0.106 | 0.338 | -0.241 | 0.626 | 0.435 | 0.149 | 0.0438 | 0.112
CAAACTAGGTCACCGGCAGGTCAAAGTCCGCATG | 5.82 | 5.46 | 3.97 | 4.21 | 0.888 | 5.7 | 9.54 | 7.62 | 5.44 | 7.61
TAGACTAGGTCATGCGGGCCAGTATAGTGTCGGC | 3.22 | 2.34 | 0.304 | 1.15 | 0.173 | 3.96 | 5.48 | 4.65 | 2.34 | 3.95
TCGAGTAGGTTAGTCGGGGCATGCAGCCAACATA | -0.0547 | 0.104 | -0.427 | 0.0747 | -0.894 | 0.523 | 0.2 | 0.809 | 0.702 | 0.884
CGAACGAGGGCTTGAGTTGATAGCAAATGCCGAT | -0.357 | -0.589 | -0.512 | -0.688 | -0.924 | -0.425 | 0.25 | -0.478 | -0.548 | -0.639
CCTGCTAGGTCAATGGTCAGCCAAAGCAGCTCGC | 2.77 | 2.02 | 0.0245 | 1.36 | -0.223 | 3.1 | 5.04 | 5.03 | 2.96 | 5.02
CAGCCTAGGTCAGGGCAAGTATAGGAGGAACGTT | 2.01 | 1.35 | -0.33 | 0.587 | -1.01 | 2.23 | 1.32 | 1.24 | -0.349 | 0.306
CGAACTAGGTCAGAACAGGACAGGGAAGGATGAT | 1.5 | 1.01 | 0.0984 | 0.515 | -0.138 | 3.4 | 5.45 | 4.61 | 1.99 | 3.65
